PubChem BioAssay (NCATS)
Records with an inconclusive call do not appear. Values without a mark were called inactive. The source made the active and inactive calls. Calls follow the shape of the dose curve; as a rule, active = well fitted curve in the direction sought with a large enough effect; inconclusive = small, poorly fitted or top-dose-only effect, or another doubt; inactive = no such curve, though single readings can be large; an effect the other way counts as inactive or inconclusive.

assay: qHTS of pediatric cancer cell lines to identify multiple opportunities for drug repurposing: Primary screen for BT-12 cells (AID 1347101); details: BT-12 viability, CellTiter-Glo luminescence, 48 h; series mostly up to 57.3 µM; activity change, negative = cytotoxic: at the top concentration;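 also: plate controls were DMSO for no effect and bortezomib positive control for full effect; nearly all actives have a fitted effect of over 25% in size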
Summary of the method: (§1)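 Cells (500-1,000/well) rested 5 h, then received compounds for 48 h; metabolically active cells were measured by CellTiter-Glo luminescence. Final concentrations spanned up to 46 µM (MIPE, 11-point) or 0.59 nM-46 µM (NPC, 8-point) in primary screens, 11-point in follow-ups.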

Row | Structure (SMILES) | activity change, negative = cytotoxic
1 | Oc1cccc(O)c1 | 7.19%
2 | CC(COc1ccccc1)NC(C)C(O)c1ccc(O)cc1 (configuration not stated) | 3.45%
3 | CC1(C)S[C@@H]2[C@H](NC(=O)Cc3ccccc3)C(=O)N2[C@H]1C(=O)O (tested in a mixture with another compound) | 13.9%
4 | CCC(=O)Nc1ccc(O)cc1 | 10.4%
5 | CC[C@@]1(c2ccccc2)NC(=O)N(C)C1=O | 5.6%
6 | Cn1c(=O)c2c(ncn2CC2OCCO2)n(C)c1=O | 12.9%
7 | C[C@@H]1CCN(C(=O)[C@H](CCCN=C(N)N)NS(=O)(=O)c2cccc3c2NC[C@H](C)C3)[C@@H](C(=O)O)C1 | -10.5%
8 | Cc1ncc(COP(=O)(O)O)c(C=O)c1O | 9.45%
9 | C[C@@H]1CC[C@@]2(OC1)O[C@H]1C[C@H]3[C@@H]4CC[C@H]5C[C@@H](O)CC[C@]5(C)[C@H]4CC(=O)[C@]3(C)[C@H]1[C@@H]2C | 6.34% [at 6.03 µM]

assay: qHTS of pediatric cancer cell lines to identify multiple opportunities for drug repurposing: Primary screen for Rh18 cells (AID 1347102); details: Rh18 rhabdomyosarcoma viability, CellTiter-Glo luminescence, 48 h; series mostly up to 46 µM; activity change, negative = cytotoxic: at the top concentration; also: % is scaled to controls: 0 for no effect and ±100 for the full control effect; nearly all actives have a fitted effect of over 65% in size
Summary of the method: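 Cells (500-1,000/well) in growth media were settled 5 h at 37 degrees C, then given compounds for 48 h. Viability was read as CellTiter-Glo luminescence. Primary runs used MIPE at 11 points (0.78 nM-46 µM) and NPC at 8 points (0.59 nM-46 µM); follow-ups used 11 points.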

Row | Structure (SMILES) | activity change, negative = cytotoxic
10 | CCN(CC)C(=O)Nc1ccc(OCC(O)CNC(C)(C)C)c(C(C)=O)c1 (configuration not stated) | 12.4%
11 | CC(C)(O)c1ccccc1CC[C@@H](SCC1(CC(=O)O)CC1)c1cccc(/C=C/c2ccc3ccc(Cl)cc3n2)c1 | 0.335%
12 | Cc1cc2c(cc1S(N)(=O)=O)S(=O)(=O)CCC2 | 1.97%
13 | NC(N)=NCCC[C@H](N)C(=O)O | 15.1% [at 4.84 µM]
14 | CC(C)(C)C(=O)C(Oc1ccc(Cl)cc1)n1ccnc1 (configuration not stated) | 7.27%
15 | O=C(O)c1ccccc1-c1ccc(C(F)(F)F)cc1 | 6.61%
16 | CC(=O)Oc1c(C)c(C)c2c(c1C)CC[C@@](C)(CCC[C@H](C)CCC[C@H](C)CCCC(C)C)O2 | 1.78%
17 | Cc1c(Cl)cccc1Nc1ccccc1C(=O)O | -2.14%
18 | CCOc1ccc2ccccc2c1C(=O)N[C@@H]1C(=O)N2[C@@H]1SC(C)(C)[C@@H]2C(=O)O | 8.61%
19 | CCCCCCCCCCCCCCCC(=O)NCCO | 9.91%
20 | Cc1ccc(C(C)C)cc2c(C)ccc1-2 | 11%
21 | O=C1O[C@H](CO)[C@@H](O)[C@H](O)[C@H]1O | 11.4%
22 | CC(=O)Oc1ccc(C2(c3ccc(OC(C)=O)cc3)C(=O)Nc3ccccc32)cc1 | -10.2%
23 | COc1ccc2cc1Oc1cc3c(cc1OC)CC[N+](C)(C)[C@H]3Cc1ccc(cc1)Oc1c(OC)c(OC)cc3c1[C@@H](C2)[N+](C)(C)CC3 | -1.2%
24 | CC1=C(CC(=O)O)c2cc(F)ccc2/C1=C\c1ccc(S(C)(=O)=O)cc1 | 2.34%
25 | C#CCN(C)Cc1ccccc1 | -5.1%
26 | Cc1ncc([N+](=O)[O-])n1CC(O)CCl (configuration not stated) | 14.4%
27 | C[C@@H](O)[C@H](N)C(=O)O | 10.8% [at 16.1 µM]
28 | Nc1nc2c(ncn2CCC(CO)CO)c(=O)[nH]1 | 8.74%
29 | CCOc1nc2cccc(C(=O)O)c2n1Cc1ccc(-c2ccccc2-c2nn[nH]n2)cc1 | 0.899%

Row | Structure (SMILES) | activity change, negative = cytotoxic
30 | CC1(C)OC(=O)NC1=O | 2.6%
31 | CCCOC(=O)c1ccccc1 | 7.91%
32 | COc1cc(C)c(Cc2cnc(N)nc2N)cc1OC | -13%
33 | CC(=O)CCC(=O)O | 18.5%
34 | [O-][n+]1cccc(CO)c1 | 11.9%
35 | Oc1cn2c(n1)Nc1ccc(Cl)c(Cl)c1C2 | 3.16% [at 16.1 µM]
36 | C[C@@H]1CN(c2c(F)c(F)c3c(=O)c(C(=O)O)cn(C4CC4)c3c2F)C[C@H](C)N1 | 19.8% [at 16.1 µM]
37 | CC1=C(CC(=O)O)c2cc(F)ccc2/C1=C\c1ccc(S(C)=O)cc1 (configuration not stated) | 8.69%
38 | NC1CCN(c2cccc(Cl)n2)CC1 | -2.45%
39 | COc1ccc2c(c1)C(=O)N(CCc1ccc(S(=O)(=O)NC(=O)NC3CCCCC3)cc1)C(=O)C2(C)C | 10.6%
40 | Oc1cccc(O)c1 | 24.4%
41 | CC(COc1ccccc1)NC(C)C(O)c1ccc(O)cc1 (configuration not stated) | 7.21%
42 | CC1(C)S[C@@H]2[C@H](NC(=O)Cc3ccccc3)C(=O)N2[C@H]1C(=O)O (tested in a mixture with another compound) | 16.5%
43 | CCC(=O)Nc1ccc(O)cc1 | 9.45%
44 | CC[C@@]1(c2ccccc2)NC(=O)N(C)C1=O | 7.5%
45 | Cn1c(=O)c2c(ncn2CC2OCCO2)n(C)c1=O | 4.04%
46 | C[C@@H]1CCN(C(=O)[C@H](CCCN=C(N)N)NS(=O)(=O)c2cccc3c2NC[C@H](C)C3)[C@@H](C(=O)O)C1 | 1.84%
47 | Cc1ncc(COP(=O)(O)O)c(C=O)c1O | -8.55%
48 | C[C@@H]1CC[C@@]2(OC1)O[C@H]1C[C@H]3[C@@H]4CC[C@H]5C[C@@H](O)CC[C@]5(C)[C@H]4CC(=O)[C@]3(C)[C@H]1[C@@H]2C | 11.3% [at 4.84 µM]

assay: qHTS of pediatric cancer cell lines to identify multiple opportunities for drug repurposing: Primary screen for OHS-50 cells (AID 1347103); details: OHS-50 osteosarcoma viability, CellTiter-Glo luminescence, 48 h; series mostly up to 57.3 µM; activity change, negative = cytotoxic: at the top concentration; also: nearly all actives have a fitted effect of over 40% in size; also: potency is read from the fitted curve at half-maximal effect;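 as to activity change, negative = cytotoxic: plate controls were DMSO neutral control for no effect and bortezomib positive control for full effect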
Summary of the method: as §1

Row | Structure (SMILES) | activity change, negative = cytotoxic | Potency
49 | CCN(CC)C(=O)Nc1ccc(OCC(O)CNC(C)(C)C)c(C(C)=O)c1 (configuration not stated) | 19.9% | –
50 | CC(C)(O)c1ccccc1CC[C@@H](SCC1(CC(=O)O)CC1)c1cccc(/C=C/c2ccc3ccc(Cl)cc3n2)c1 | 13.6% | –
51 | Cc1cc2c(cc1S(N)(=O)=O)S(=O)(=O)CCC2 | 14.5% | –
52 | NC(N)=NCCC[C@H](N)C(=O)O | -1.99% [at 6.18 µM] | –
53 | CC(C)(C)C(=O)C(Oc1ccc(Cl)cc1)n1ccnc1 (configuration not stated) | -18.8% | –
54 | O=C(O)c1ccccc1-c1ccc(C(F)(F)F)cc1 | 11.8% | –
55 | CC(=O)Oc1c(C)c(C)c2c(c1C)CC[C@@](C)(CCC[C@H](C)CCC[C@H](C)CCCC(C)C)O2 | 5.16% | –
56 | Cc1c(Cl)cccc1Nc1ccccc1C(=O)O | 14.9% | –
57 | CCOc1ccc2ccccc2c1C(=O)N[C@@H]1C(=O)N2[C@@H]1SC(C)(C)[C@@H]2C(=O)O | 7.87% | –
58 | CCCCCCCCCCCCCCCC(=O)NCCO | 13.9% | –
59 | Cc1ccc(C(C)C)cc2c(C)ccc1-2 | 14.8% | –
60 | O=C1O[C@H](CO)[C@@H](O)[C@H](O)[C@H]1O | 10.3% | –
61 | CC(=O)Oc1ccc(C2(c3ccc(OC(C)=O)cc3)C(=O)Nc3ccccc32)cc1 | – | 1100 nM (active)
62 | COc1ccc2cc1Oc1cc3c(cc1OC)CC[N+](C)(C)[C@H]3Cc1ccc(cc1)Oc1c(OC)c(OC)cc3c1[C@@H](C2)[N+](C)(C)CC3 | 6.61% | –
63 | CC1=C(CC(=O)O)c2cc(F)ccc2/C1=C\c1ccc(S(C)(=O)=O)cc1 | 3.8% | –
64 | C#CCN(C)Cc1ccccc1 | 7.53% | –
65 | Cc1ncc([N+](=O)[O-])n1CC(O)CCl (configuration not stated) | -2.13% | –
66 | C[C@@H](O)[C@H](N)C(=O)O | 14.9% [at 19.7 µM] | –
67 | Nc1nc2c(ncn2CCC(CO)CO)c(=O)[nH]1 | 5.57% | –
68 | CCOc1nc2cccc(C(=O)O)c2n1Cc1ccc(-c2ccccc2-c2nn[nH]n2)cc1 | 14.6% | –

Row | Structure (SMILES) | activity change, negative = cytotoxic | Potency
69 | CC1(C)OC(=O)NC1=O | -0.62% | –
70 | CCCOC(=O)c1ccccc1 | -6.82% | –
71 | COc1cc(C)c(Cc2cnc(N)nc2N)cc1OC | -18.2% | –
72 | CC(=O)CCC(=O)O | 15% | –
73 | [O-][n+]1cccc(CO)c1 | 12.4% | –
74 | Oc1cn2c(n1)Nc1ccc(Cl)c(Cl)c1C2 | 12% [at 19.7 µM] | –
75 | C[C@@H]1CN(c2c(F)c(F)c3c(=O)c(C(=O)O)cn(C4CC4)c3c2F)C[C@H](C)N1 | 79.5% [at 19.7 µM] | –
76 | CC1=C(CC(=O)O)c2cc(F)ccc2/C1=C\c1ccc(S(C)=O)cc1 (configuration not stated) | 6.9% | –
77 | NC1CCN(c2cccc(Cl)n2)CC1 | -12.8% | –
78 | COc1ccc2c(c1)C(=O)N(CCc1ccc(S(=O)(=O)NC(=O)NC3CCCCC3)cc1)C(=O)C2(C)C | 6.52% | –
79 | Oc1cccc(O)c1 | -3.9% | –
80 | CC(COc1ccccc1)NC(C)C(O)c1ccc(O)cc1 (configuration not stated) | 11.2% | –
81 | CC1(C)S[C@@H]2[C@H](NC(=O)Cc3ccccc3)C(=O)N2[C@H]1C(=O)O (tested in a mixture with another compound) | 21.3% | –
82 | CCC(=O)Nc1ccc(O)cc1 | 3.83% | –
83 | CC[C@@]1(c2ccccc2)NC(=O)N(C)C1=O | -6.59% | –
84 | Cn1c(=O)c2c(ncn2CC2OCCO2)n(C)c1=O | 14.2% | –
85 | C[C@@H]1CCN(C(=O)[C@H](CCCN=C(N)N)NS(=O)(=O)c2cccc3c2NC[C@H](C)C3)[C@@H](C(=O)O)C1 | -9.83% | –
86 | Cc1ncc(COP(=O)(O)O)c(C=O)c1O | 4.21% | –
87 | C[C@@H]1CC[C@@]2(OC1)O[C@H]1C[C@H]3[C@@H]4CC[C@H]5C[C@@H](O)CC[C@]5(C)[C@H]4CC(=O)[C@]3(C)[C@H]1[C@@H]2C | 9.93% [at 6.18 µM] | –
